Test systems include MOLT-4 leukemia; SR leukemia; RPMI-8226 leukemia; OVCAR-8 ovarian; OVCAR-4 ovarian; SK-OV-3 ovarian; IGROV1 ovarian; OVCAR-3 ovarian; HS 578T breast; NCI/ADR-RES ovarian; T-47D breast; BT-549 breast; MDA-MB-435 melanoma; SW-620 colon; MCF7 breast; HCT-116 colon; HCC-2998 colon; KM12 colon; OVCAR-5 ovarian.
Common to all, as to assay: NCI-60 one-dose screen, 48 h (100 = growth as untreated, 0 = no growth, -100 = all killed)
What all share (conditions): 10 µM unless noted

The panel holds about 83,000 compounds, 20% with a hit somewhere; the sample as a whole holds those more often.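 Plates (96-well) were seeded with cells, treated with compound at one concentration, and incubated for 48 hours before percent growth was determined.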 Values without a mark were called inactive. The source made the active and inactive calls. The calls were made as follows: active = growth percent below 10; inactive = the rest.

Regarding `Clc1ccc(CSC(Cn2ccnc2)c2ccc(Cl)cc2Cl)cc1` (stereo unspecified), the growth in the test with MOLT-4 leukemia was 1.87% (active); with SR leukemia it was 2.95% (active); in the test on RPMI-8226 leukemia it was 29.8%; in the test on OVCAR-8 ovarian, 14.3%; in the test with OVCAR-4 ovarian it was 25.9%; in the test with SK-OV-3 ovarian, 71.9%. Also, the growth in the test on IGROV1 ovarian was 29.1%; in the test with OVCAR-3 ovarian, 38.8%; with HS 578T breast, 63.5%; in the test with NCI/ADR-RES ovarian it was 14.1%; with T-47D breast it was 29.5%; in the test with BT-549 breast, 4.34% (active). In addition, the growth in the test on MDA-MB-435 melanoma was 31.4%; in the test on SW-620 colon, 29.2%; in the test with MCF7 breast it was 20.9%; in the test with HCT-116 colon, 7.38% (active); in the test with HCC-2998 colon, 36.1%; in the test on KM12 colon, 16.1%.

Consider `CC(C)(C)C(=O)OCOP(=O)(OCOC(=O)C(C)(C)C)C1CCCN(O)C1=O` (stereo unspecified), for which the growth is 3.92% (active) in the test on MOLT-4 leukemia; 13.7% in the test with SR leukemia; -18% (active) with RPMI-8226 leukemia; 5.69% (active) with OVCAR-8 ovarian; 11.2% in the test with OVCAR-4 ovarian; 12.2% in the test with SK-OV-3 ovarian. In addition, the growth was -4.01% (active) with IGROV1 ovarian; 4.08% (active) with OVCAR-3 ovarian; -8.85% (active) in the test with HS 578T breast; 1.93% (active) in the test with NCI/ADR-RES ovarian; 8.21% (active) in the test with T-47D breast; 4.85% (active) in the test on BT-549 breast. Moreover, the growth is 36.6% in the test on MDA-MB-435 melanoma; 22.9% with SW-620 colon; 0.807% (active) in the test on MCF7 breast; 1.32% (active) in the test on HCT-116 colon; 5.6% (active) in the test on HCC-2998 colon; -3.46% (active) with KM12 colon.

Turning to `CC[C@H](C)[C@H](NC(=O)[C@H]1CCCCN1C)C(=O)N(C)[C@H](C[C@@H](O)c1nc(C(=O)N[C@@H](Cc2ccccc2)C[C@H](C)C(=O)O)cs1)C(C)C`, the growth is 79% in the test on MOLT-4 leukemia; 29.2% in the test on SR leukemia; 59.8% with RPMI-8226 leukemia; 93.5% in the test on OVCAR-8 ovarian; 98% with OVCAR-4 ovarian; 97% in the test with SK-OV-3 ovarian. Besides, the growth with IGROV1 ovarian is 76.6%; in the test on OVCAR-3 ovarian, 63.2%; in the test with HS 578T breast, 75.7%; in the test with NCI/ADR-RES ovarian, 109%; in the test on T-47D breast, 81.5%; in the test on BT-549 breast, 88.5%. Besides, the growth with MDA-MB-435 melanoma is 18.9%; in the test with SW-620 colon, 58.6%; in the test on MCF7 breast it was 29.9%; in the test with HCT-116 colon, 77.7%; in the test on HCC-2998 colon it was 99.9%; with KM12 colon it was 72.7%.

Consider `c1ccc(COc2ccc3[nH]cc(CCN(Cc4ccccc4)Cc4ccccc4)c3c2)cc1`, for which the growth was 70.7% with MOLT-4 leukemia; 69.5% with SR leukemia; 74.9% in the test with RPMI-8226 leukemia; 98.1% in the test with OVCAR-8 ovarian; 95.4% in the test on OVCAR-4 ovarian; 91.2% in the test on SK-OV-3 ovarian. Besides, the growth was 90.7% with IGROV1 ovarian; 96.7% with OVCAR-3 ovarian; 99.5% in the test with HS 578T breast; 91.4% in the test with NCI/ADR-RES ovarian; 62.9% with T-47D breast; 103% with BT-549 breast. Besides, the growth was 102% in the test on MDA-MB-435 melanoma; 90.5% in the test with SW-620 colon; 79.3% in the test on MCF7 breast; 60.3% in the test with HCT-116 colon; 99.7% in the test with HCC-2998 colon; 88% in the test with KM12 colon.

Take `COc1ccc(Nc2ccnc3cc(Cl)ccc23)cc1CN(CCCl)CCCl`: the growth in the test with MOLT-4 leukemia was -12.1% (active); in the test on SR leukemia it was -0.721% (active); in the test on RPMI-8226 leukemia, -25.8% (active); in the test on OVCAR-8 ovarian, -39.3% (active); with OVCAR-5 ovarian, -26.1% (active); in the test on SK-OV-3 ovarian it was 8.86% (active). For the same compound, the growth is -36% (active) in the test with IGROV1 ovarian; -27.6% (active) in the test with HS 578T breast; -40.4% (active) with NCI/ADR-RES ovarian; -7.47% (active) in the test on T-47D breast; -50.6% (active) in the test with BT-549 breast; -88.3% (active) with MDA-MB-435 melanoma. The growth was -28.6% (active) with SW-620 colon; -10.7% (active) in the test with MCF7 breast; -79.8% (active) in the test on HCT-116 colon; -79.5% (active) in the test on HCC-2998 colon; -62.6% (active) in the test on KM12 colon.

As for `COc1cc(C=Nc2cccc(Br)c2)ccc1N(CCCl)CCCl`, the growth with MOLT-4 leukemia was 64.2%; in the test on SR leukemia, 44.1%; with RPMI-8226 leukemia it was 86.2%; in the test on OVCAR-8 ovarian, 81.6%; in the test with OVCAR-4 ovarian, 93.6%; with SK-OV-3 ovarian, 71.3%. Besides, the growth was 96.3% in the test on IGROV1 ovarian; 80.8% in the test on OVCAR-3 ovarian; 150% in the test with HS 578T breast; 80.7% with NCI/ADR-RES ovarian; 91.3% in the test on T-47D breast; 85.5% with BT-549 breast. Besides, the growth was 103% in the test with MDA-MB-435 melanoma; 74.5% in the test on SW-620 colon; 66.6% with MCF7 breast; 87% in the test on HCT-116 colon; 60.1% in the test with HCC-2998 colon; 40.6% in the test on KM12 colon.

`O=c1[nH]cc(N(CCCl)CCCl)c(=O)[nH]1`: the growth was 15.3% in the test on MOLT-4 leukemia; 10.4% in the test on SR leukemia; 77.8% in the test on RPMI-8226 leukemia; 70.1% with OVCAR-5 ovarian; 105% in the test with OVCAR-4 ovarian; 93.3% with SK-OV-3 ovarian. Besides, the growth is 50.2% in the test with IGROV1 ovarian; 98.5% with OVCAR-3 ovarian; 87.8% with HS 578T breast; 66.3% in the test with NCI/ADR-RES ovarian; 53% in the test on T-47D breast; 81.5% in the test on BT-549 breast. For the same compound, the growth was 86.5% with MDA-MB-435 melanoma; 71.8% with SW-620 colon; 53.1% in the test with MCF7 breast; 78.8% in the test with HCT-116 colon; 61.6% in the test on HCC-2998 colon.

For `C[n+]1c(/C=C/c2ccc(N(CCCl)CCCl)cc2)sc2ccccc21`, the growth with MOLT-4 leukemia is 36.8%; with SR leukemia, 19.7%; in the test with RPMI-8226 leukemia, 27.5%; in the test with OVCAR-8 ovarian it was 30%; in the test on SK-OV-3 ovarian it was 55.1%; with IGROV1 ovarian it was 75%. The growth in the test on OVCAR-3 ovarian is 25.5%; in the test on HS 578T breast it was 98.8%; in the test on NCI/ADR-RES ovarian, 102%; in the test on T-47D breast, 16.8%; with BT-549 breast, 64.3%; in the test on MDA-MB-435 melanoma, 76.1%. For the same compound, the growth in the test with SW-620 colon is 23.1%; in the test with MCF7 breast, 27.3%; in the test on HCT-116 colon, 48.4%; in the test with HCC-2998 colon, 84.4%; in the test with KM12 colon, 74.8%.
